Test results from the supplement of paper PMC11732987, “Enantioselective OTUD7B fragment discovery through chemoproteomics screening and high-throughput optimisation” (Communications Chemistry, 2025).

Experiments:
Assay in all cases: log2 ratio of Biotin-Ahx-Ub-VS probe labelling (fragment/DMSO); higher = less target engagement (more negative = stronger competition), active = hit call of the paper (q ≤ 0.05, log2 ratio ≤ -1)
Conditions in all cases: compound concentration: 200 uM; treatment time: 3 h
USP34 = USP34 (UniProt Q70CQ2)
Sequence of USP34 (Q70CQ2 whole entry, the tested form may be a part): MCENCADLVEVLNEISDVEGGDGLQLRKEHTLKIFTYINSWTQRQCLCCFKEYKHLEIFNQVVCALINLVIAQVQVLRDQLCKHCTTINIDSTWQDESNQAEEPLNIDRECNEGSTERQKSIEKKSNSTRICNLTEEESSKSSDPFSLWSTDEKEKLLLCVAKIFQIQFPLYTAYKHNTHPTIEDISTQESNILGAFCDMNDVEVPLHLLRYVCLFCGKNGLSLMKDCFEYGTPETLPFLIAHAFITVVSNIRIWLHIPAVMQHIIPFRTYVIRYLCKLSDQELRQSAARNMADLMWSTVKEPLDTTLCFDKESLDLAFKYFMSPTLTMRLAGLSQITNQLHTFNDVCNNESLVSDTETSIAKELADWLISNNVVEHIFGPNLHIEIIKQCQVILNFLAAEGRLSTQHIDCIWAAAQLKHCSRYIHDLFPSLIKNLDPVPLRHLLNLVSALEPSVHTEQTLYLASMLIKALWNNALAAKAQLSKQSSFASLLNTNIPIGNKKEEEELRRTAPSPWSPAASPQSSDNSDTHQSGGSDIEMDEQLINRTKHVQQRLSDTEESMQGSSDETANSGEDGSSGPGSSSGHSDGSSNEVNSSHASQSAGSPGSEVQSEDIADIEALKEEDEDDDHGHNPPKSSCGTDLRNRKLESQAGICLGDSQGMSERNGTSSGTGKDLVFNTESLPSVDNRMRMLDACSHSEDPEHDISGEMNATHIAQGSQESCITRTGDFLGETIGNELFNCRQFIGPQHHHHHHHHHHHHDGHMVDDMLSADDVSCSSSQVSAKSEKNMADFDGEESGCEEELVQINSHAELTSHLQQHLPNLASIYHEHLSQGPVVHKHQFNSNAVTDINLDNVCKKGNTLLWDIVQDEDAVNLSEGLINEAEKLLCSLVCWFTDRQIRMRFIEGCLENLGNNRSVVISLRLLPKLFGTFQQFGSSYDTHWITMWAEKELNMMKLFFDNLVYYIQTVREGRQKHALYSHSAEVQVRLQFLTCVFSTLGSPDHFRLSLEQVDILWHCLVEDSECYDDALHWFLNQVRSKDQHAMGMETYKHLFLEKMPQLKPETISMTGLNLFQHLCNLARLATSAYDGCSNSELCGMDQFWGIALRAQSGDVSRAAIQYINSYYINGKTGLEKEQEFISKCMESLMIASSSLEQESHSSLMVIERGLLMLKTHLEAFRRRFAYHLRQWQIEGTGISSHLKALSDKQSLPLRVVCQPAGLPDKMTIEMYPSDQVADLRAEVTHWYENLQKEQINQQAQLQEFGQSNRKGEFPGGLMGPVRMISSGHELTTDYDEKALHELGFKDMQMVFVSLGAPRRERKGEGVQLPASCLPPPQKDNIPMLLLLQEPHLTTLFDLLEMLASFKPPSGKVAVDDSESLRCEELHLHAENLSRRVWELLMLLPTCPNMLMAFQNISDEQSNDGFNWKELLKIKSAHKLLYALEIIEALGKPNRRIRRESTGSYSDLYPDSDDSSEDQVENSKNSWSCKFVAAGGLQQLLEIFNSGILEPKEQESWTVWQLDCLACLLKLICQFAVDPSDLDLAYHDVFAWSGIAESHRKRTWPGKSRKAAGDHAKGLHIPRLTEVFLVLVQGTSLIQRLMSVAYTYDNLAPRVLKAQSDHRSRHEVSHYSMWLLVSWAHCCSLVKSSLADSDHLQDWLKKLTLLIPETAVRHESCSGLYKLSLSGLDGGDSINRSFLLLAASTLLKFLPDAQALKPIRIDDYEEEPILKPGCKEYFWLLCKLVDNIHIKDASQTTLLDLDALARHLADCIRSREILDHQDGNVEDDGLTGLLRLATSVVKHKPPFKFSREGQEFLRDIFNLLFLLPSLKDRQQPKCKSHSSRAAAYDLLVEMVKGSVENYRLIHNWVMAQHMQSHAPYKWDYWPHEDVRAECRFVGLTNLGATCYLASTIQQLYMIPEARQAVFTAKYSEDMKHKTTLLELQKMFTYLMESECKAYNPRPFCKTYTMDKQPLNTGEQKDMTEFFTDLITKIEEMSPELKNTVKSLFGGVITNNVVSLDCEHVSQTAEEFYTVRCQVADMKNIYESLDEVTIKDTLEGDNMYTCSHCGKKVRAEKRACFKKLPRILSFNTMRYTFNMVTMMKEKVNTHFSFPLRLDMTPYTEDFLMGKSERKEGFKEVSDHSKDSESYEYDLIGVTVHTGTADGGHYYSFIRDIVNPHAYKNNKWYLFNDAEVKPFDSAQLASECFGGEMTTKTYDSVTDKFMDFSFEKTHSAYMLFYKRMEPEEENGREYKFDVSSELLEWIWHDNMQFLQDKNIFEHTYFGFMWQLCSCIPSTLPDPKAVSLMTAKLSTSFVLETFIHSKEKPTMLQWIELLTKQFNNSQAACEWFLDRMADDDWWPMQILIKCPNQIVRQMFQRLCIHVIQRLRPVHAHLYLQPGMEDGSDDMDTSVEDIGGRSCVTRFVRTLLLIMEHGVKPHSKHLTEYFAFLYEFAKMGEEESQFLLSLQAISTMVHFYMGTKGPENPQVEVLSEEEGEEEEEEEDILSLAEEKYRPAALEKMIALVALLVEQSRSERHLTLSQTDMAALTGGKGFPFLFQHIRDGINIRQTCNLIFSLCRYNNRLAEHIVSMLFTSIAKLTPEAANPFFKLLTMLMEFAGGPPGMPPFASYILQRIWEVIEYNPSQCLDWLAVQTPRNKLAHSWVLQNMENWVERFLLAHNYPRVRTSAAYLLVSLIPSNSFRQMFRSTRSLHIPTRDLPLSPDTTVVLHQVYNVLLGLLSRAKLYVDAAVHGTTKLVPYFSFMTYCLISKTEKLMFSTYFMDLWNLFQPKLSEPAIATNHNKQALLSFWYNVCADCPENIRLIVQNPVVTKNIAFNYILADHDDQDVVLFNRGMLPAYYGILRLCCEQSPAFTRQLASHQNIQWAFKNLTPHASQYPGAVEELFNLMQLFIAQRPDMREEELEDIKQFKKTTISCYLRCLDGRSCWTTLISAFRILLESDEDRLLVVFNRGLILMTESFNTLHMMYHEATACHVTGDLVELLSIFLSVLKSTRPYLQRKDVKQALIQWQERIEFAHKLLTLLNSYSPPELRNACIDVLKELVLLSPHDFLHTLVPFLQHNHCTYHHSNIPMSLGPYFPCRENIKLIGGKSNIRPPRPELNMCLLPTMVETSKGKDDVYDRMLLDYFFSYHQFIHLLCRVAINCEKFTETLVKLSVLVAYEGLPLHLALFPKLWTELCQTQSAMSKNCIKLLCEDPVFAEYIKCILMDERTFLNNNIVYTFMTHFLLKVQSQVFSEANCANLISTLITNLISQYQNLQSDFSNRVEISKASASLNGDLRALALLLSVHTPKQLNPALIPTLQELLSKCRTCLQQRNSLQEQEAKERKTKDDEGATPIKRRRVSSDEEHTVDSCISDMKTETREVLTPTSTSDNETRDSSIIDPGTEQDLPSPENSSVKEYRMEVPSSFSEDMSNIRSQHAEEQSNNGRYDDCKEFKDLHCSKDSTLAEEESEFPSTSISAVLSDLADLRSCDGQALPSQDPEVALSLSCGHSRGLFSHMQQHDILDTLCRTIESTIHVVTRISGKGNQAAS
Procedure, shortened: (§1)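 HEK293T lysate, 495 µg per sample in Tris/CHAPS/IGEPAL buffer with protease inhibitors, was treated in triplicate with fragment at 200 µM or vehicle for 3 h and then with Biotin-Ahx-Ub-VS at 0.5 µM final for 1 h. Labelled DUBs were NeutrAvidin-enriched, digested with LysC and trypsin, and run by diaPASEF LC-MS/MS. Spectronaut label-free quantities were global-median-normalised, and values are average log2 fragment/vehicle ratios by unpaired t-test on proteins with ≥2 unique peptides.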

USP36 = target: T1, USP36 (UniProt Q9P275)
T1 sequence (whole entry): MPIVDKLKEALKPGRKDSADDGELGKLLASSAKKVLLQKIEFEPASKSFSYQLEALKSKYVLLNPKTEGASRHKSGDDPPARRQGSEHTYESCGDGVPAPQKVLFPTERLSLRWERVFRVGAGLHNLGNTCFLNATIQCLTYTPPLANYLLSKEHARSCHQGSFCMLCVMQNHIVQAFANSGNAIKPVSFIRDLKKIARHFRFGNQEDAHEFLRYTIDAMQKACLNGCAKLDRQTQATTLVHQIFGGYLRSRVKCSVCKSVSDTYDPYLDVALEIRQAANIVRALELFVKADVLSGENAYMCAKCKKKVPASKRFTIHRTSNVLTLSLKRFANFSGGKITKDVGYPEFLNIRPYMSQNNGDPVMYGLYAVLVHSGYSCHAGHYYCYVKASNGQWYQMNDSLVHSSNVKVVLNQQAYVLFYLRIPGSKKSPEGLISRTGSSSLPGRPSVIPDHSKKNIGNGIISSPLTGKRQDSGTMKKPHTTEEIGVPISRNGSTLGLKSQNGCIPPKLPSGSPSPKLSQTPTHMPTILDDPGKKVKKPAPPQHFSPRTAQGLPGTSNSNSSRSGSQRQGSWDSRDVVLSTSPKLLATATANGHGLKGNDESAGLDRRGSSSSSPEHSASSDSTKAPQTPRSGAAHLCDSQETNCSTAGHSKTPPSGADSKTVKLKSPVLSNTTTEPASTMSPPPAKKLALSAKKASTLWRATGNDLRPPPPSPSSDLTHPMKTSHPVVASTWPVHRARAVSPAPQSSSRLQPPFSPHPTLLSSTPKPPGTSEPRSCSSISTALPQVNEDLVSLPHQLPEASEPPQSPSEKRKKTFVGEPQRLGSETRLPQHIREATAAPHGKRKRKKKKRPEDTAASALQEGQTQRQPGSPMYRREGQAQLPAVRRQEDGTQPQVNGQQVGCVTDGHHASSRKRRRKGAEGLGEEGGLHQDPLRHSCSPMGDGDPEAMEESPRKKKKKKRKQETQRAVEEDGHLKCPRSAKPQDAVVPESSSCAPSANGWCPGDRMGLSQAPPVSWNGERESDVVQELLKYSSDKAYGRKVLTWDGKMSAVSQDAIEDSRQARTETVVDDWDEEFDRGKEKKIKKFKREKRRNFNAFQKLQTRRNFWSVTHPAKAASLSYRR
Procedure, shortened: as §1

USP38 = target: T2, USP38 (UniProt Q8NB14)
T2 sequence (whole entry): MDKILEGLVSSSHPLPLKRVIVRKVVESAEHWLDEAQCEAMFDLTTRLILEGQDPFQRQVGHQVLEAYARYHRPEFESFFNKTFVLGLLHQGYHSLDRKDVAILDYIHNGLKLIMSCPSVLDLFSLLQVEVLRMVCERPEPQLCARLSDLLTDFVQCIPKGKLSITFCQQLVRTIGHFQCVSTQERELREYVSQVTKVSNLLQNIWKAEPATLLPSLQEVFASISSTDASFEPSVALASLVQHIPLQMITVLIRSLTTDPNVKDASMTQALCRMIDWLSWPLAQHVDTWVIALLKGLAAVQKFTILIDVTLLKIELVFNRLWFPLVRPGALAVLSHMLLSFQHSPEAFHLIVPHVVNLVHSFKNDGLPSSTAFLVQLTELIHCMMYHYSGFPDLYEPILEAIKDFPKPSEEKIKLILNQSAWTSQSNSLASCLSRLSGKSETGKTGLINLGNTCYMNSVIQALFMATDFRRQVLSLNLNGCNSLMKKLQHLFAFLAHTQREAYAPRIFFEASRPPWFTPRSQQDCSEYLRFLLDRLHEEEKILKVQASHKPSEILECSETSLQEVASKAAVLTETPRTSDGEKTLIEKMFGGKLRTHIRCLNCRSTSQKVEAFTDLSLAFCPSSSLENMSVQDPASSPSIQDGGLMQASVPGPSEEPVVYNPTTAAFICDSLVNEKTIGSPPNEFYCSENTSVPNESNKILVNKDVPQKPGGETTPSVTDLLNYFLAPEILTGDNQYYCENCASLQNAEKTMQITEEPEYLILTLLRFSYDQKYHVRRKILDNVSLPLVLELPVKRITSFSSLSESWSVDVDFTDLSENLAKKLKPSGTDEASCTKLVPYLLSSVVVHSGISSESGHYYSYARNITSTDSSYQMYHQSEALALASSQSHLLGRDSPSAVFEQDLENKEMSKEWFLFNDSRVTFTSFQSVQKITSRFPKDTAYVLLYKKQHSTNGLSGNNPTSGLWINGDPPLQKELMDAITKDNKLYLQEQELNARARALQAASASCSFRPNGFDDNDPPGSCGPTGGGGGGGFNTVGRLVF
Procedure, shortened: as §1

USP39 = target: T3, USP39 (UniProt Q53GS9)
T3 sequence (whole entry): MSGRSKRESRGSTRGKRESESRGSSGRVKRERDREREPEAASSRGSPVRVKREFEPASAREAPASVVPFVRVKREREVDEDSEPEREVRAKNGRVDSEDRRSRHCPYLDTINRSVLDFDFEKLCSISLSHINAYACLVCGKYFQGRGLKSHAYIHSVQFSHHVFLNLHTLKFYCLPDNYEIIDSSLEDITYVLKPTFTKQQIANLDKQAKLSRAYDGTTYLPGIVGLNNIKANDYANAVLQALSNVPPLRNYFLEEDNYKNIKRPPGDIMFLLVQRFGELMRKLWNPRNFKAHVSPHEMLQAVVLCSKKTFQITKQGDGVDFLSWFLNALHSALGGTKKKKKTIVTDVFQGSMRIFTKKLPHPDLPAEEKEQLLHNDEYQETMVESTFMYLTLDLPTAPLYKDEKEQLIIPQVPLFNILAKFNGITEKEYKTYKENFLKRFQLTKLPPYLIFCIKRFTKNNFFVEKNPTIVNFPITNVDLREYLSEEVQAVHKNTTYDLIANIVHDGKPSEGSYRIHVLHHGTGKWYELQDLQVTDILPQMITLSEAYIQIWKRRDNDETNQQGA
Procedure, shortened: as §1

USP4 = target: T4, USP4 (UniProt Q13107)
T4 sequence (whole entry): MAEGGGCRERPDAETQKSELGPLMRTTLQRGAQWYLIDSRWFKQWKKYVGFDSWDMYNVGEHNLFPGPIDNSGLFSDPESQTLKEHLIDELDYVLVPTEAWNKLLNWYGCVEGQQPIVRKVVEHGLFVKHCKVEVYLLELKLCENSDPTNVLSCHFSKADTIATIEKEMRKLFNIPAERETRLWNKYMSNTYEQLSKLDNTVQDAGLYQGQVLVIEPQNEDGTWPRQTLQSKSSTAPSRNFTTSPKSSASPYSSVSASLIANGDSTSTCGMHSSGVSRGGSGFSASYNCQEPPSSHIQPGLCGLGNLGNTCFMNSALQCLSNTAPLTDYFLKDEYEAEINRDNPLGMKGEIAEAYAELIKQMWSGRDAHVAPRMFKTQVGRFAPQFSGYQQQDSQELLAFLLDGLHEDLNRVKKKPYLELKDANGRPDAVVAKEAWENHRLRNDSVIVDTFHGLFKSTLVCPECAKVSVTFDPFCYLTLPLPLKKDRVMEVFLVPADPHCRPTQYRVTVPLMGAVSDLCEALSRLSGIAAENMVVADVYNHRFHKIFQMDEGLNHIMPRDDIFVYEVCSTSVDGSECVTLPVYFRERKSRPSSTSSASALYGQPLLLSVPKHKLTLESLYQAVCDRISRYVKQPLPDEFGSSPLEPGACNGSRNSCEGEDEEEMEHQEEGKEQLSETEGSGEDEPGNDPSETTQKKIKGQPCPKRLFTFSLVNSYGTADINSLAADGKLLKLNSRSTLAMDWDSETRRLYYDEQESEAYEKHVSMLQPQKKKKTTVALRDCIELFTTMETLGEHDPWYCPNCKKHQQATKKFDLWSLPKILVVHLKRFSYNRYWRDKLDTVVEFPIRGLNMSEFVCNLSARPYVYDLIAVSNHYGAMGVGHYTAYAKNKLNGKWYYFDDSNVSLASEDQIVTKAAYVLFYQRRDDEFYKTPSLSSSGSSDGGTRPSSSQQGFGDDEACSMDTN
Procedure, shortened: as §1

Measured: log2 ratio of Biotin-Ahx-Ub-VS probe labelling

CC(O)CC1CCN(C(=O)CCl)CC1 (stereo not given)
inactive: USP34 -0.0285 | USP36 -0.326 | USP38 -0.143 | USP39 -0.0644 | USP4 -0.0429
